The results in this text go back to PubChem BioAssay AID2729 (National Center for Advancing Translational Sciences (NCATS), 2010).

The list shows a part of the results. Results filed as inconclusive are left out. Activity calls are given as the source filed them. Calls come from the whole dose curve; as a rule, active = well fitted inhibition curve with a large enough effect; inconclusive = small, poorly fitted or top-dose-only effect, or effect the other way; inactive = flat fitted curve, though single readings scatter.

The assay in a line: High Content Assay for Compounds that inhibit the Assembly of the Perinucleolar Compartment: WI-38 Cytotoxicity. Conditions: WI-38 normal lung fibroblasts, ATPLite luminescence ATP viability, 24 h; series mostly up to 46.1 µM; activity change, negative = cytotoxicity: at the top concentration. From the text: High Content Assay for Compounds that inhibit the Assembly of the Perinucleolar Compartment
NIH Chemical Genomics Center [NCGC]
NIH Molecular Libraries Probe Centers Network [MLPCN]
Assay Submitter (PI): Sui Huang, Northwestern University, Feinberg School of Medicine, Cell and Molecular Biology, Chicago, Illinois.
The perinucleolar compartment (PNC) is a non-membrane-bound nuclear subdomain that is associated with but structurally distinct from the nucleolus. The PNC is a heritable trait, in which the number of PNCs per cell in daughter cells often mimics that of their mother cells. The PNC is heterogeneous in shape, is stable through interphase, disassembles during mitosis, and reassembles in early G1. The PNC is concentrated with newly synthesized RNA polymerase III (pol III) RNAs (MRP RNA, RNAse P H1 RNA, hY RNAs[hY1, 2, 5], Alu RNA, and SRP [7SL] RNA) and RNA binding proteins (nucleolin, PTB, CUG-BP, KSRP, Raver1, Raver2, and Rod).
Extensive in vitro studies have shown that the PNC is unique to tumor cells and preferentially forms in tumor cells derived from solid tissues. Examination of cancer cell lines from various origins and malignant capacities has shown that PNC prevalence correlates with the malignancy of tumors and has the potential to be developed as a pan-cancer prognostic marker.
Although the PNC is associated with a DNA locus and a handful of components have been identified, much remains to be investigated regarding the structure and function of the PNC and its mechanistic link to cancer. We have previously shown that PNC prevalence reduction is a valid strategy to identify compounds that can be used to study the structure and function of the PNC. It is necessary, however, to create a screening platform that is able to test a large number of compounds in an automated fashion. Here we report the development and robustness of an automated whole-cell phenotypic image-based screening assay that is capable of identifying such compounds.
We conducted a followup assay to measure the effect of the lead candidates on cell health in a non-metastatic line, WI-38, by measuring ATP levels (ATPLite).
1. Cells at a density of 75-90% confluency in T175 flasks were harvested using 7 ml TrypLE Express cell dissociation reagent. After dissociation (5 minutes room temperature incubation) 10 ml of complete media was added to the TrypLE/cell suspension. The liquid was transferred to a 50 ml Conical tube and cells were pelleted at 1000 RPM for 5 min. Supernatant was removed and cells were resuspended to a final density of 150-200 cells/ul in complete media.
2. Cells were plated in 5 ul volume (2000 cells/well) into 1536 well White solid bottom plates and allowed to recover and adhere at 37 C in a humidified 5% CO2 incubator for 4 hours.
3. After 4 hour incubation, compound libraries (23 nl of 12.5 uM in columns 5-48) were transferred to the plates in duplicate using a 1536 well pintool. Camptothecin positive control (59 uM final) was added to column 2 and 1:3 dilutions of camptothecin was added to column 3. DMSO negative controls were present in columns 1 and 4.
4. After a 24 hour incubation in the 37 C incubator, all wells were treated with 3 ul of ATPLite reagent using a multidrop combi dispenser (ThermoFisher). Bubbles that formed during dispensing were removed by spinning the plates for 1 minutre at 1500 RPM on a table top centrifuge.
5. Luminescencent signal was detected on a Viewlux CCD based imager (PerkinElmer) with a clear filter and a 30 second integration time.
The WI-38 normal human fetal lung fibroblast cell line was provided by Sui Huang of Northwestern University. The media and cell culture reagents were purchased from Invitrogen (Carlsbad, CA), ATPLite came from PerkinElmer.
(In general: ATP-based viability assays read luminescence as a measure of living cells.)
Regarding `N=c1c2c(-c3ccccc3)c(-c3ccccc3)n(Cc3ccccc3)c2ncn1CCCO`, the “activity change, negative = cytotoxicity” value was -13.3% (inactive).
Then `Cn1c2ccccc2c(=O)c2c(=O)n(Cc3ccco3)c(COc3ccccc3)nc21`, with -2.37% (inactive); and `CCOC(=O)c1c(-c2cccc(C)c2)csc1NC(=O)c1c(-c2ccccc2)noc1C`, with -12.3% (inactive).
As to `CC1(c2cccc([N+](=O)[O-])c2)CC(C)(C)N(C(=O)c2ccccc2)c2ccccc21` (stereo unspecified), the “activity change, negative = cytotoxicity” value was 7.08% (inactive).
In the case of `COC(=O)C1=C(C)N(c2ccc(Br)cc2)C(=O)/C1=C\c1ccco1`, the “activity change, negative = cytotoxicity” value is -2.42% (inactive).
As for `COC(=O)c1ccc(CSc2ccccc2C)o1`, the “activity change, negative = cytotoxicity” value was 16.6% (inactive).
